Sampled rows, rich in hits. Any-hit rate of the full collection: about 2.3%.
Bcl-xL primary: inhibitors of human Bcl-xL, primary screen, biochemical, fluorescence polarization, HTS | inhibition, % at 10.9 µM | 320,000 compounds, 0.7% hits | GST-Bcl-xL / FITC-Bim BH3 peptide fluorescence polarization | Bcl-2-like protein 1 (Homo sapiens), Q07817;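 active means inhibition above the mean of all tested compounds plus 3 SD, cutoff set per campaign, cut at about 30% in these data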;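 further: inhibitors lower millipolarization by displacing the labeled peptide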
Target sequence (Q07817 whole entry, looked up): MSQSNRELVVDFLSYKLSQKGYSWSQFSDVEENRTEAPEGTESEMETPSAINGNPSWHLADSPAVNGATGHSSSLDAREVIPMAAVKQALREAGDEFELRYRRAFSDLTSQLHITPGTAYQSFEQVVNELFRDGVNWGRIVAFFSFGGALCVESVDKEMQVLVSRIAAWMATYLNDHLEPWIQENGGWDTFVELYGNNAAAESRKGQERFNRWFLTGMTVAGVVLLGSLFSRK
MCL1-BIM inh: inhibitors of MCL1 binding to BIM-BH3, primary screen, biochemical, fluorescence polarization; GST-MCL1 / FITC-Bim-BH3 fluorescence polarization; 320,000 compounds, 0.68% hits; AID 2057, 2009; inhibition, % at 10.9 µM;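 active means inhibition above the mean inhibition of all tested compounds plus 3 SD, set per campaign, cut at about 40% in these data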;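 further: higher means more loss of mP so more displacement of Bim peptide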
Mcl1-Bid inh: Mcl-1/Bid binding inhibitors, primary screen, biochemical, TR-FRET, 1536-well; inhibition, % at 21.7 µM; Induced myeloid leukemia cell differentiation protein Mcl-1 (Homo sapiens), Q07820; TR-FRET Mcl-1/Bid-Dy647 peptide binding; 220,000 compounds, 0.97% hits;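 active means compounds that cut the binding signal by more than half at the single screening dose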;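 further: His-tagged Mcl-1 with europium anti-His antibody binding Bid BH3 peptide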
Mcl1-Noxa inh: Mcl-1/Noxa binding inhibitors, primary screen, biochemical, TR-FRET, 1536-well. TR-FRET Mcl-1/Noxa peptide binding, 2 h. inhibition, % at 21.7 µM. 220,000 compounds, 1.5% hits. AID 1022, 2008;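 active means compounds that cut the protein-peptide binding signal by more than 50% relative to plate controls in a single-dose test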;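 further: His-tagged Mcl-1 with rhodamine Noxa BH3 peptide and terbium anti-His antibody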
GLD-1 TGE inh: GLD-1/TGE RNA complex disruptors, primary screen, biochemical, fluorescence polarization. 320,000 compounds, 0.44% hits. purified GLD-1 + fluorescein TGE RNA. Female germline-specific tumor suppressor gld-1 (Caenorhabditis elegans), Q17339. inhibition, % at 5.96 µM. AID 2280, 2010;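 active means percent inhibition above a per-plate cutoff, the plate mean of test compounds plus 3 SD, cut at about 30% in these data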
Target sequence (Q17339 whole entry, looked up): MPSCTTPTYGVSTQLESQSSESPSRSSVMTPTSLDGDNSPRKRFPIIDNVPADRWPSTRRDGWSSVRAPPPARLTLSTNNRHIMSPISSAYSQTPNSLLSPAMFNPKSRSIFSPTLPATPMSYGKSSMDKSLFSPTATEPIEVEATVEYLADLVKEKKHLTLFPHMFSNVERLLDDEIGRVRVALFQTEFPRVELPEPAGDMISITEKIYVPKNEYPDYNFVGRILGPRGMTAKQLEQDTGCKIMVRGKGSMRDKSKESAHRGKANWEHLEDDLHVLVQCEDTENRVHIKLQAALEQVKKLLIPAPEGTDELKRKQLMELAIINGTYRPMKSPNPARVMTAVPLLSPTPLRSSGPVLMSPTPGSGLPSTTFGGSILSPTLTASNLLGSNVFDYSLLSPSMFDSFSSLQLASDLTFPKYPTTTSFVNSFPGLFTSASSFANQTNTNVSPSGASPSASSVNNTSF
Mcl-1 Bim block: inhibitors of Bim peptide binding to Mcl-1, primary screen, biochemical, bead-based flow cytometry, multiplex | Induced myeloid leukemia cell differentiation protein Mcl-1 (Homo sapiens), Q07820 | inhibition, % at 10 µM | 190,000 compounds, 0.1% hits | Bim peptide-Mcl-1 binding; in the data active means inhibition above about 40%
Numbers stand for hits; 0 = inactive; - = no result shown.

SMILES | Bcl-xL primary | MCL1-BIM inh | Mcl1-Bid inh | Mcl1-Noxa inh | GLD-1 TGE inh | Mcl-1 Bim block
CNC(=O)NC1CCCc2ccccc21 (centres undefined) | 0 | 0 | 0 | 92 | 0 | 0
Nc1ccc(-c2nc3ccc([N+](=O)[O-])cc3[nH]2)cc1 | 0 | 0 | 0 | 51 | 0 | 0
O=[N+]([O-])c1ccc(-c2nc3ccc([N+](=O)[O-])cc3[nH]2)cc1 | 0 | 0 | 78 | 63 | 0 | 0
CCCN1CCC(NC(=O)Cc2ccccc2C)CC1 | 0 | 0 | - | - | 0 | -
CC(C)c1ccc(NC(=O)Cn2ncn3c(cc4ccccc43)c2=O)cc1 | 0 | 0 | - | - | 0 | -
O=C1CNC(=O)/C(=C\c2ccccc2)N1 | 0 | 0 | - | - | 0 | -
CC(C)c1ccc(C(N)=S)cc1 | 0 | 0 | 0 | 68 | 0 | 0
O=C(NC1CCCc2c1cnn2-c1ccc(F)cc1F)c1ccccn1 (centres undefined) | 31 | 0 | 0 | 0 | 0 | 0
C/C(=N\NC(N)=S)c1cc(-c2ccccc2)c(-c2ccccc2)s1 | 0 | 0 | - | - | 0 | -
COc1ccc(CNC(=O)COC(=O)CC2CCCC2)cc1 | 0 | 0 | 0 | 0 | 0 | 0
Clc1cccc(/C=N/Nc2nc(Cl)nc3ccccc23)c1 | 0 | 0 | 0 | 86.7 | 0 | 0
CCOC(=O)N1CCN(C(=O)c2ccc3c(SCC(=O)O)c4c(nc3c2)CCCC4)CC1 | 0 | 0 | 0 | 0 | 0 | 0
CSc1ccc(NC(=O)NCCCN2CCN(c3ccccc3F)CC2)cc1 | 0 | 0 | 0 | 58.3 | 0 | 0
Cc1ccc(SC2=C(Sc3ccc(C)cc3)C(=O)c3ccccc3C2=O)cc1 | 0 | 0 | 0 | 69 | 0 | -
CCOC(=O)NC(=O)/C(C#N)=C/c1ccc(N(C)C)cc1 | 0 | 0 | 82 | 0 | 0 | -
O=C(NCc1cc(C(F)(F)F)ccc1Cl)c1cccc2c1C(=O)c1ccc(N3CCC(Cc4ccccc4)CC3)cc1S2(=O)=O | - | - | - | - | 158.8 | -
CCOc1ccc(/C=C/[N+](=O)[O-])c2ccccc12 | 0 | 0 | 0 | 76.3 | 0 | 0
CCCC[n+]1ccc(-c2nc3ccc([N+](=O)[O-])cc3[nH]2)cc1 | 0 | 0 | 0 | 0 | 0 | 0
O/N=C\c1cnc(N2CCN(c3ccccc3)CC2)s1 | 0 | 0 | - | - | 0 | -
COC(=O)c1ccc2c(=O)n(CC3CCCO3)c(SCC(=O)Nc3ccc(OC)cc3OC)nc2c1 (centres undefined) | 0 | 0 | 56.9 | 0 | 0 | -
O=Cc1ccc(-c2nc3ccccc3s2)o1 | 0 | 0 | 0 | 0 | 0 | 0
Cn1c(SCC(=O)Nc2ccc3[nH]c(=O)[nH]c3c2)nnc1-c1ccc(F)cc1 | 0 | 0 | 0 | 0 | 0 | -
O=C(NC1CCCCC1)c1cccc2c1C(=O)c1ccc(N3CCCC3)cc1S2(=O)=O | - | - | - | - | 31.8 | -
CNC(=O)Nc1ccc2nc(C)oc2c1 | 0 | 0 | 0 | 0 | 0 | -
CCN(c1ccc(NS(=O)(=O)c2cc(Cl)ccc2Cl)cc1)C(C)C | 0 | 0 | 0 | 0 | 0 | 0
SMILES | Bcl-xL primary | MCL1-BIM inh | Mcl1-Bid inh | Mcl1-Noxa inh | GLD-1 TGE inh | Mcl-1 Bim block
CC(OC(=O)/C=C/c1cccs1)C(=O)Nc1ccc(C(N)=O)cc1 (centres undefined) | 0 | 0 | - | - | 0 | -
CC1CCc2c(nc3sc4c(c3c2N)CCCC4)C1 (centres undefined) | 0 | 0 | 0 | 54 | 0 | 0
CCN(CC)Cc1cc2[nH]c3c4ccc(Cl)cc4ncc3c2cc1OC | - | - | 0 | 62.7 | - | -
NC(=O)c1ccc(Oc2cccc3cccnc23)c([N+](=O)[O-])c1 | 33 | 0 | 0 | 0 | 0 | 0
Cc1ccc(NC(=S)N2CCn3cccc3C2c2cccnc2)cc1 (centres undefined) | 0 | 0 | 0 | 0 | 0 | 0
Cc1nc2sc(C(c3cccs3)N3CCOCC3)c(O)n2n1 (centres undefined) | 0 | 0 | 76 | 0 | 0 | 0
O=C1C=Cc2ccccc2/C1=C/c1[nH]c(=O)[nH]c1O | 0 | 0 | 0 | 60.3 | 0 | -
O=C(Cc1ccc(Br)cc1)Nc1ncc([N+](=O)[O-])s1 | 0 | 0 | 0 | 70.3 | 0 | -
O=C(Nc1ccc(S(=O)(=O)Nc2ncccn2)cc1)c1ccc2ncsc2c1 | 0 | 0 | 90 | 60 | 0 | -
O=[N+]([O-])c1cc(-c2ccc(C(=S)N3CCOCC3)o2)ccc1Cl | 37 | 43 | 0 | 0 | 0 | 0
CC(CNC(=O)CN1C(=O)C(=O)N(C2CCCC2)C1=O)c1ccccc1 (centres undefined) | 0 | 0 | - | - | 0 | -
CCn1c(SCC(=O)N(C)Cc2ccc(OC)c(F)c2)nc2cc(S(N)(=O)=O)ccc21 | 0 | 0 | - | - | 0 | -
O=C(N/N=C/c1c(O)n(-c2ccccc2Cl)c(=O)c2ccccc12)c1cccnc1 | - | - | 0 | 55.4 | - | 0
CC(=O)Cc1nsc(NC(=O)c2ccc(-c3cc(C(F)(F)F)ccc3Cl)o2)n1 | 0 | 0 | 68 | 0 | 0 | 0
CCOc1ccccc1C(=O)Oc1ccc2ccc(=O)oc2c1 | 0 | 0 | - | - | 0 | -
Cc1ccc(CNc2ccc3c(c2)ncn3C(C)(C)C)cc1 | 0 | 0 | 0 | 0 | 0 | 0
O=c1cc(-c2ccc([N+](=O)[O-])cc2)nc2cc(-c3ccc(Cl)cc3)[nH]n12 | 0 | 0 | 86.7 | 96.7 | 0 | 0
CC1CC(C)CN(CCOCCSc2ccccc2)C1 (centres undefined) | 0 | 0 | 69 | 0 | 0 | 0
COc1cccc(NC(=O)CN(C)C(=O)C2CCN(C(=O)c3ccccc3C)CC2)c1 | 0 | 0 | - | - | 0 | -
CC(=O)N1CCn2c3c(c(=O)c4cc(C)ccc42)CCC31 (centres undefined) | 32 | 0 | 0 | 0 | 0 | 0
O=c1oc2ccccc2c(Nc2ccc3ccccc3c2)c1[N+](=O)[O-] | 0 | 0 | 0 | 67 | 0 | 0
S=c1nccc(-c2ccc(Cl)cc2)[nH]1 | 0 | 0 | 0 | 0 | 0 | -
CCOc1cc(/C=N/NC(=O)C(=O)NCCCOC(C)C)cc(Br)c1O | 0 | 0 | 0 | 56 | 0 | 0
CC(C)CCNC(=O)C(=O)Nc1ccc2c(c1)N(S(=O)(=O)c1cccs1)CCC2 | 0 | 0 | - | - | 0 | -
CCc1cccc(CC)c1NC(=S)N1CCn2cccc2C1c1cccnc1 (centres undefined) | 0 | 0 | 75 | 0 | 0 | 0
SMILES | Bcl-xL primary | MCL1-BIM inh | Mcl1-Bid inh | Mcl1-Noxa inh | GLD-1 TGE inh | Mcl-1 Bim block
O=C(CSc1nc2ccccc2n1CCc1ccccc1)c1ccc(O)c(O)c1 | - | - | 52 | 102 | - | 0
CC(CC(=O)N1CCc2ccccc21)S(=O)(=O)c1ccc2c(c1)NC(=O)CO2 (centres undefined) | 0 | 0 | - | - | 0 | -
C=C(C)C(COc1c2occc2cc2ccc(=O)oc12)OC(C)(C)C(O)COc1c2occc2cc2ccc(=O)oc12 (centres undefined) | - | - | - | - | 0 | -
O=C(c1ccc(NC2=NC3CS(=O)(=O)CC3S2)cc1)N(CCO)Cc1ccccc1 (centres undefined) | 0 | 0 | - | - | 0 | -
COc1ccc(NC(=O)CSc2nnnn2C2CC2)cc1S(=O)(=O)N1CCOCC1 | 0 | 0 | - | - | 0 | -
COc1cc(C(=O)O)c([N+](=O)[O-])c(OC)c1OC | 0 | 0 | 0 | 0 | 0 | -
